Measured values as given in PubChem BioAssay (NCI).
Compounds without any hit were thinned out: in the full panel of roughly 83,000, 20% have a hit.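 48-hour exposure, single concentration, 96-well plates; percent growth endpoint where 0 means no net growth. Active: below 10.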 Unmarked numbers belong to inactive results. Activity calls are given as the source filed them.

system: HCC-2998 colon; assay: NCI-60 one-dose screen, 48 h (100 = growth as untreated, 0 = no growth, -100 = all killed); details: 10 µM unless noted

| SMILES | growth |
| --- | --- |
| O=c1oc2ccc(Cl)cc2c(=O)n1-c1ccc(Cl)cc1F | 10.7% |
| O=C(CCc1nnc2sc(Cc3ccccc3Cl)nn12)c1nc2ncccc2[nH]1 | 87.7% |
| O=c1oc2ccc(I)cc2c(=O)n1-c1ccc(I)cc1F | 21% |
| O=C(NCc1ccccc1)C1CN(c2ccc(Cl)cc2)N(c2ccc(Cl)cc2)C1=O (stereo unspecified) | 99.4% |
| O=c1oc2ccc(-c3ccc(F)cc3F)cc2c(=O)n1-c1cccc(C(F)(F)F)c1 | 22.9% |
| Nc1nc(-c2cnccn2)nn1-c1nc2ccccc2s1 | 101% |
| O=C(c1ccccc1)N(C(=S)NCCc1ccc(Cl)cc1)c1ccc(Cl)cc1 | 61.9% |
| O=C(COc1cc(O)c2c(=O)cc(-c3ccccc3)oc2c1)Nc1ccccc1 | 99.7% |
| O=C(Nc1ccc(I)cc1F)c1cc(Cl)ccc1O | 17.6% |
| O=c1oc2ccc(F)cc2c(=O)n1-c1ccc(I)cc1F | 14.6% |
| O=C(Nc1ccc(I)cc1F)c1cc(Br)ccc1O | 14.6% |
| CSc1nc2c(c(=O)[nH]1)N=C1c3ccccc3C(=O)C1C(c1ccc(F)cc1)N2 (stereo unspecified) | 64.9% |
| O=C(Nc1ccc(F)cc1F)c1cc(I)ccc1O | 24.4% |
| O=C(Nc1ccc(Br)cc1F)c1cc(Cl)ccc1O | 9.31% (active) |
| Cn1nc(C(C)(C)C)cc1NC(=O)Cc1ccc(/C=C2\C(=O)Nc3ccccc32)cc1 | 96.3% |
| CN(CCc1ccccc1)C(=S)N(C(=O)c1ccc([N+](=O)[O-])cc1)c1ccc(Cl)cc1 | 110% |
